Screening data from PubChem BioAssay.
nsP2pro primary – blocks chikungunya virus nsP2 protease peptide cleavage | 1.1% of 31,000 active | FRET peptide cleavage, nsP2pro, fluorescence 1 h | Potency, µM (doses to about 24.9 µM), usual class: inhibitors | AID 1964107; also: nearly all actives have a fitted effect of over 60% in size
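Purified recombinant nsP2pro (150 nM final) in 10 mM Tris-HCl pH 8.0 with 0.01% Tween 20 was preincubated 15 min at room temperature with compound (7 concentrations, up to 25 uM). FRET peptide 2 substrate (2.5 uM final) was then added; fluorescence was read after 1 h.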
CHIKV nsP2 cell – inhibits CHIKV nsP2 protease in cells; shares compounds with nsP2pro primary; cell-based CHIKV nsP2 protease reporter assay; Potency, µM (series often up to 51.1 µM), actives largely listed as inhibitors; 10% of 450 active; also: nearly all actives have a fitted effect of over 70% in size
CHIKV NSP2 FL – selectivity test for CHIKV nsP2 protease inhibitors: full-length NSP2; Full-length CHIKV NSP2 protease enzymatic counterscreen; shares compounds with nsP2pro primary; AID 1964101; Potency, µM (doses to about 50.7 µM), most hits filed as inhibitors; 39% of 410 active; also: nearly all actives have a fitted effect of over 65% in size
Furin counterscr – selectivity counter-screen for CHIKV nsP2 protease inhibitors: human furin | shares compounds with nsP2pro primary | Recombinant human furin enzymatic counterscreen, fluorogenic substrate | Potency, µM (doses to about 50.6 µM), most hits filed as inhibitors | 6% of 410 active
NS23 peptide cs – nsP2pro inhibition on native NS2/3 peptide substrate | Potency, µM (highest dose often 51 µM), hits mostly inhibitors | Purified CHIKV nsP2 protease, endogenous NS2/3 peptide cleavage | shares compounds with nsP2pro primary | 34% of 410 active; also: nearly all actives have a fitted effect of over 55% in size
Papain counter – inhibits papain in a CHIKV nsP2 protease selectivity counterscreen | Potency, µM (titrated, usually from 51 µM), hits mostly inhibitors | purified papain protease activity, enzymatic inhibition | shares compounds with nsP2pro primary | 5% of 410 active | AID 1964104
nsP2pro conf qHTS – confirmation of CHIKV nsP2 protease inhibitors | shares compounds with nsP2pro primary | CHIKV nsP2 protease enzymatic activity, qHTS | Potency, µM (doses to about 25.5 µM), actives largely listed as inhibitors | 43% of 410 active | AID 1964105; also: nearly all actives have a fitted effect of over 75% in size
HCV NS3 counter – selectivity counter-screen for CHIKV nsP2 protease inhibitors: HCV NS3/4A. shares compounds with nsP2pro primary. HCV NS3/4A protease biochemical counterscreen. Potency, µM (doses to about 50.9 µM), hits mostly inhibitors. 20% of 410 active. AID 1964106; also: nearly all actives have a fitted effect of over 55% in size
Numbers stand for hits; 0 = inactive; ? = inconclusive; [ ] = another dose, or the depositor's remark. Shown is part of a subset that was picked to be rich in hits. Calls follow the shape of the full dose curve.

SMILES	nsP2pro primary	others
O=C1Nc2ccccc2/C1=C/c1cc(O)ccc1O	7.9µM	CHIKV nsP2 cell=?;CHIKV NSP2 FL=?;Furin counterscr=?;NS23 peptide cs=23µM;Papain counter=0;nsP2pro conf qHTS=8µM;HCV NS3 counter=10µM
CC1(C)S[C@H]2[C@H](NC(=O)[C@@H](N)c3ccc(O)cc3)C(=O)N2[C@H]1C(=O)O	0
Cc1ccsc1CN1CCc2nc(Nc3ccccc3)ncc2C1	0
COCCC1(CO)CCCN(C(=O)CCc2c(C)noc2C)C1 (stereo unspecified)	0
Cc1ccc(C(=O)N2CCC(C(=O)N3CCC(N4CCCC4=O)CC3)CC2)cc1	0
Cc1cc(C)cc(-c2ccc(CN3CCCC(N[S+](C)(=O)[O-])C3)cc2)c1 (stereo unspecified)	0
Cc1ccc(OCCn2c(CCNC(=O)c3ccccc3N)nc3ccccc32)cc1	4.5µM	CHIKV nsP2 cell=0;CHIKV NSP2 FL=0.52µM;Furin counterscr=21µM;NS23 peptide cs=1.6µM;Papain counter=0;nsP2pro conf qHTS=1µM;HCV NS3 counter=0.52µM
OC(COc1ccccc1CNCC1CCOCC1)CN1CCSCC1 (stereo unspecified)	0
COc1ccc2nc(-c3ccc(F)cc3Cl)sc2c1	0
OC[C@H]1O[C@@H](OC/C=C/c2ccc(O)cc2)[C@H](O)[C@@H](O)[C@@H]1O	0
CC(C)N1CCN(C(=O)CC2=C3CCCCC3NC2=O)CC1 (stereo unspecified)	0
O=S(=O)(Nc1cccn2nc(C3CC3)nc12)c1cccnc1	?	CHIKV nsP2 cell=0
C/C(=N\NC(=O)C(NC(=O)c1ccccc1)c1n[nH]c(=O)c2ccccc12)c1cccc(Br)c1 (stereo unspecified)	9.9µM	CHIKV nsP2 cell=0;CHIKV NSP2 FL=0;Furin counterscr=0;NS23 peptide cs=0;Papain counter=0;nsP2pro conf qHTS=0;HCV NS3 counter=0
N#Cc1ccc(-c2ccc(CNc3ccc(N4CCC(C(F)(F)F)CC4)cc3)o2)cc1	2.8µM	CHIKV nsP2 cell=0;CHIKV NSP2 FL=?;Furin counterscr=0;NS23 peptide cs=0;Papain counter=0;nsP2pro conf qHTS=?;HCV NS3 counter=?
Cc1ccc(CNc2ncnc3ccc(-c4ccc(C(=O)N(C)C)o4)cc23)o1	0
O=C(O)c1ccc(-c2ccc3ncnc(NCCc4cnc[nH]4)c3c2)o1	0
CC(Sc1nc2c(cnn2-c2cccc(Cl)c2)c(=O)[nH]1)C(N)=O (stereo unspecified)	0
COc1ccc(CNC(=O)C[C@@H]2O[C@H](Cn3cc(CN(C)Cc4ccccc4)nn3)[C@@H](O)[C@H]2O)cc1	0
O=C(/C=C/c1ccc(O)c(O)c1)OC[C@H]1O[C@@H](OC2CCCCC2O)[C@H](O)[C@@H](O)[C@@H]1O (stereo partly specified)	0
FC(F)(F)c1cc(N2CCN(C(=S)Nc3cc(Cl)ccn3)CC2)cc(C(F)(F)F)c1	0
CC1(C)Oc2ncnc(N)c2N=C1c1ccc(C23CCC(CC(=O)O)(CC2)CC3)cc1	0
Cc1cc(=O)oc2cc(CN(C)CC(C)N3CCOCC3)ccc12 (stereo unspecified)	0
CCSc1ncc(Cl)c(C(=O)Nc2ccc(S(=O)(=O)N(C)c3ccccc3)cc2)n1	0
CN1CCC(Nc2nc(Nc3ccc(Oc4ccccc4)cc3)c3c(=O)[nH]cc(Br)c3n2)CC1	0
CS(=O)(=O)c1ccc(CC(=O)N[C@H](c2ccccn2)C2CC(O)C2)cc1 (stereo partly specified)	0
SMILES	nsP2pro primary	others
CNc1oc(-c2c[nH]c3ccccc23)nc1C#N	0
Oc1ccc([C@H]2CNCc3c2ccc(O)c3O)cc1O	3.5µM	CHIKV nsP2 cell=0;CHIKV NSP2 FL=?;Furin counterscr=0;NS23 peptide cs=23µM;Papain counter=0;nsP2pro conf qHTS=5µM;HCV NS3 counter=0.58µM
CCOc1ccc(NC(=O)NCC2CCCN2c2ccc(OC)cc2)cc1 (stereo unspecified)	0
CCN(CC)C(=O)[C@@H]1CCC[C@@H](NC(=O)c2ccc(OC)cc2)CN(C)C(=O)C1	0
CC(C)n1nc(Cc2cccc3ccccc23)c2c(N)ncnc21	0
O=[N+]([O-])C(Br)(CO)CO	2.5µM	CHIKV nsP2 cell=0;CHIKV NSP2 FL=9.2µM;Furin counterscr=0;NS23 peptide cs=9.2µM;Papain counter=0;nsP2pro conf qHTS=1.6µM;HCV NS3 counter=?
CN1CC2(CCN(Cc3ccc(-c4ccc(Cl)cc4)o3)C2)OC1=O (stereo unspecified)	12.6µM
COc1ccc(S(=O)(=O)Nc2ccc(C)n(CC(=O)O)c2=O)cc1	0
C[C@@H]1O[C@@H](O[C@@H]2/C=C/C=C/C=C\C=C\C[C@H](C)OC(=O)/C=C/[C@H]3O[C@@H]3C[C@H](O)C[C@]3(O)C[C@@H](O)[C@@H](C(=O)O)[C@H](C2)O3)[C@H](O)[C@H](N)[C@@H]1O	0
O=C(NC1CCNCC1)[C@@H]1CC[C@@H]2CN1C(=O)N2OS(=O)(=O)O	0
COc1ccc(NC(=O)c2cnn3c(C)cc(C)nc23)cc1Cl	0
Cc1ccc(OCCn2c(CCNC(=O)c3ccncc3)nc3ccccc32)cc1	0
C[C@H](C(=O)N1Cc2ccccc2CC2(CCN(Cc3ccncc3)C2)C1)c1ccccc1 (stereo partly specified)	0
CC(=O)O[C@@]1(C)C[C@@H](O)[C@]2(O)C=CO[C@@H](O[C@@H]3O[C@H](CO)[C@@H](O)[C@H](O)[C@H]3O)[C@@H]21	0
CC(C)c1ccc(S(=O)(=O)c2cnc(SCC(=O)Nc3ccc4c(c3)OCCO4)[nH]c2=O)cc1	4µM	CHIKV nsP2 cell=?;CHIKV NSP2 FL=0;Furin counterscr=0;NS23 peptide cs=0;Papain counter=?;nsP2pro conf qHTS=0;HCV NS3 counter=0
CN(C)C(=S)SSC(=S)N(C)C	2.8µM	CHIKV nsP2 cell=25µM;CHIKV NSP2 FL=9.2µM;Furin counterscr=0;NS23 peptide cs=9.2µM;Papain counter=0;nsP2pro conf qHTS=1.6µM;HCV NS3 counter=0
CC(=O)N1CCN(c2ccc(C(=O)N3CCN(Cc4ccccc4)CC3)nn2)C(=O)C1	3.5µM	CHIKV nsP2 cell=0;CHIKV NSP2 FL=7.3µM;Furin counterscr=0;NS23 peptide cs=15µM;Papain counter=0;nsP2pro conf qHTS=8µM;HCV NS3 counter=5.2µM
CCC(=O)OC1(C(=O)CCl)C(C)CC2C3CC(F)C4=CC(=O)C=CC4(C)C3(F)C(O)CC21C (stereo unspecified)	0
OCCN1CCN(CCCN2c3ccccc3C=Cc3ccccc32)CC1	8.8µM	CHIKV nsP2 cell=0;CHIKV NSP2 FL=?;Furin counterscr=0;NS23 peptide cs=0;Papain counter=0;nsP2pro conf qHTS=0;HCV NS3 counter=0
Cc1cc(C)nc(NC(=S)N2CCN(c3ccc(C(F)(F)F)cc3Cl)CC2)c1	0
C[C@@H]1[C@H](c2c(F)ccc(F)c2F)C[C@H](NC(=O)c2cnc3c(c2)C[C@@]2(C3)C(=O)Nc3ncccc32)C(=O)N1CC(F)(F)F	0
Cc1ccc(S(=O)(=O)Nc2cnccc2C(=O)Nc2ccc3ccccc3c2)cc1	0
Nc1nc(O)c(C2=C3C(=Nc4ccccc43)C(=O)NCC2)[nH]1	?	CHIKV nsP2 cell=0;CHIKV NSP2 FL=0;Furin counterscr=0;NS23 peptide cs=0;Papain counter=0;nsP2pro conf qHTS=0;HCV NS3 counter=0
CC(=O)OC[C@@]12C(=O)C[C@@H](C)[C@]3(C[C@@H](c4ccoc4)OC3=O)[C@H]1CC[C@H](OC(C)=O)[C@]21CO1	0
O=C(O)CCc1cc(C(=O)c2ccc(OC3CCCC3)cc2O)ccc1OCc1ccc2c(=O)[nH]oc2c1	0
SMILES	nsP2pro primary	others
CC(O)c1ccc(-c2ccc3ncnc(NCc4nccs4)c3c2)o1 (stereo unspecified)	10µM	CHIKV nsP2 cell=?;CHIKV NSP2 FL=12µM;Furin counterscr=0;NS23 peptide cs=23µM;Papain counter=0;nsP2pro conf qHTS=0;HCV NS3 counter=12µM
O=C(Nc1ccc([N+](=O)[O-])cc1)Nc1ccc([N+](=O)[O-])cc1	0
O=C(OCc1ccccc1)N1CCOCC12CCN(Cc1c[nH]c3ccccc13)CC2	0
COC(=O)C#Cc1ccc([N+](=O)[O-])cc1	0.99µM	CHIKV nsP2 cell=?;CHIKV NSP2 FL=1.2µM;Furin counterscr=0;NS23 peptide cs=2.9µM;Papain counter=0;nsP2pro conf qHTS=0.56µM;HCV NS3 counter=0
O=C(c1cccc(Br)c1)N1CCC(N2CCCC2)CC1	0
[O]=[V]([OH])([OH])[OH]	0[2.68 µM]
